PBM binding z-score data for seven sequences are collected here from the supplement of paper PMC6555819.

What all share (test): PBM binding z-score (relative to random genomic background probes); higher = stronger binding; sequences stand for … in GC…GCGATTGACAGCGTAGAATGAAGG
Experiment [1] has as its system RARb homodimer (NR concentration 270 nM). The essentials: (§1)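 Scanned fluorescence from custom Agilent 4×180K protein-binding microarrays was regression-normalized. Binding z-scores use random background probes as reference. Ligand-free nuclear receptor dimers were incubated on the arrays for 1 h and detected with antibodies against each partner (one per run).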
Experiment [2] deals with RARg:RXRa (NR concentration 270 nM, RXRa partner concentration 90 nM). In a few lines: as §1
The subject of experiment [3] is RARg homodimer (NR concentration 270 nM). In a few lines: as §1
The subject of experiment [4] is RXRa DBDmut IVT, anti-RXR (DBD mutation: RXRa K156A/R161A, NR concentration 90 nM). The essentials:
as §1

The test system of experiment [5] is RXRa homodimer (NR concentration 180 nM). In a few lines:
as §1

The subject of experiment [6] is THRa:RXRa (NR concentration 90 nM, RXRa partner concentration 90 nM). The essentials:
as §1

The test system of experiment [7] is THRa homodimer (NR concentration 90 nM). In a few lines:
as §1

The subject of experiment [8] is VDR homodimer (NR concentration 270 nM). In a few lines: as §1

For the sequence TCTTGTAGATCAGCAGGTTAGGAAAGCTGGCCAA, the PBM binding z-score in experiment [1] was 0.063; in experiment [2], -0.177; in experiment [3], -0.406; in experiment [4], 0.591; in experiment [5] it was 0.165; in experiment [6] it was 0.0538. In addition, the PBM binding z-score is -0.496 in experiment [7] and -0.206 in experiment [8].
On to GTAGCAAGGTGAATAGGTCGTTGATGAGTAGGCG, for which the PBM binding z-score in experiment [1] was 1.48; in experiment [2], 2.35; in experiment [3] it was 1.1; in experiment [4], -0.689; in experiment [5], 1.56; in experiment [6], 1.36. Further, the PBM binding z-score in experiment [7] is -0.149; in experiment [8] it was -0.287.
Regarding CCTCGGAGGACAACAGGAGGTCAGATCTGCCAGA, the PBM binding z-score is 3.64 in experiment [1]; 3.34 in experiment [2]; 3.12 in experiment [3]; 0.415 in experiment [4]; 1.59 in experiment [5]; 2.81 in experiment [6]. Moreover, the figures for the PBM binding z-score in experiment [7] and in experiment [8] were 1.03 and 1.28, respectively.
For CGTCAAAGTTCGACTAAGGTAACGTAAAGCACGC, the PBM binding z-score in experiment [1] was 1.77; in experiment [2], 2.14; in experiment [3], 1.99; in experiment [4] it was 2.97; in experiment [5], 1.5; in experiment [6], 4.99. In addition, the values for the PBM binding z-score in experiment [7] and in experiment [8] were 1.58 and 1.03, respectively.
As for GCTTGAAGATCAAGGTTAAGAAAGACTAAGCTAA, the PBM binding z-score in experiment [1] was 0.0789; in experiment [2], 0.319; in experiment [3], 0.181; in experiment [4], -0.437; in experiment [5], 0.877; in experiment [6], 1.02. Moreover, the results for the PBM binding z-score in experiment [7] and in experiment [8] were -0.36 and -0.116, respectively.
Turning to CTACCAAGGTGAATAAGGTCGTTGATTACTATTC, the PBM binding z-score was found to be 2.05 in experiment [1]; 1.54 in experiment [2]; 1.21 in experiment [3]; 1.38 in experiment [4]; 1.71 in experiment [5]; 3.6 in experiment [6]. In addition, the PBM binding z-score in experiment [7] is 2.67; in experiment [8] it was 2.68.
Regarding TCTAGTTGGTAACGGAGGTCACACACGACGGGTA, the PBM binding z-score in experiment [1] came out at 4.04; in experiment [2], 3.79; in experiment [3], 3.14; in experiment [4] it was 0.917; in experiment [5] it was 4.14; in experiment [6], 3.54. Moreover, the PBM binding z-score amounted to 2.41 in experiment [7] and 2.47 in experiment [8].
